Vif inh: HIV Vif self-association inhibitors, primary screen, imaging, HEK293T, single point | HEK293T cells, Vif self-association by quenched fluorescence, 24 h | inhibition, % at 7.49 µM | 0.35% of 340,000 active; in the data active = inhibition above about 50%, passing the limit was not always enough; inconclusive = no clear call, values can overlap the other calls; inactive = below about 31%
MITF TRPM1 HTS: activators of MITF-driven TRPM1 promoter reporter, primary screen, cell-based, SK-MEL-5, luciferase, single point. SK-MEL-5 TRPM1-promoter luciferase, 24 h; % of positive control, neutral wells = 0. 0.75% of 300,000 active. activation, % at 12.5 µM;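 active = mean activation of at least 80% with every replicate also reaching 80%; inconclusive = mean reaches 80% but some replicate falls short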;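 note: 0% = neutral control wells and 100% = parthenolide positive control wells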
Glyco luc inh: increase of ERlucT glycosylation luciferase signal, primary screen, N-linked glycosylation inhibitor project, D54 ERlucT cells, luminescence, set 2 | D54 ERlucT glycosylation luciferase reporter, 24 h; percent of 100 nM tunicamycin response | reporter increase, % at 12.5 µM | 0.23% of 360,000 active;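 active = mean luciferase reporter signal, scaled so untreated is 0 and the glycosylation-blocking control 100, at or above a set limit in every replicate; inconclusive = mean reaches the limit but not every replicate does; inactive = mean below the limit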;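 note: luciferase carries N-glycosylation sites so blocking glycosylation raises the light; 0% = median of neutral control wells and 100% = median of 100 nM tunicamycin wells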
Wnt bcat act: Wnt/beta-catenin pathway activators, primary screen, cell-based, plate reader, single point; Wnt/beta-catenin reporter cell assay, activator; activation, % at 9.35 µM; 1.2% of 300,000 active; in the data active = activation above about 30%, passing the limit was not always enough; inconclusive = no clear call, values can overlap the other calls;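 note: 0% = neutral control wells and 100% = positive control wells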
esBAF inh: Bmi1 luciferase reporter increase in mESCs, primary screen, esBAF inhibitor project, mouse ES cells, Bmi1 luciferase knock-in, single point; 24 h; 100% = twice the neutral-well signal; reporter increase, % at 12.5 µM; 2% of 350,000 active; in the data active = activation above about 40%; inconclusive = no clear call, values can overlap the other calls;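 note: 0% = median of the plate's neutral control wells and 100% = double that signal; a rise in the Bmi1 reporter signal indicates esBAF inhibition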
PfHsp90 set2: growth inhibition of PfHsp90-expressing yeast, primary screen, antimalarial PfHsp90 inhibitor project, S. cerevisiae, BacTiter-Glo luminescence, single point, set 2; BacTiter-Glo ATP, 48 h; yeast lacking PDR1 and PDR3 efflux regulators; inhibition, % at 9.4 µM; 0.32% of 310,000 active; AID 504621, 2011;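 active = every replicate shows inhibition above about 80%, whatever the replicate mean, limit read from the data; inconclusive = mean inhibition reaches the set limit but some replicate falls short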;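 note: 0% = DMSO neutral controls and 100% = 20 µM radicicol positive controls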
Active calls of the source: *; ? = inconclusive; · = no result given. Sampled rows, rich in hits. Any-hit rate of the full collection: about 3%.

SMILES	Vif inh	MITF TRPM1 HTS	Glyco luc inh	Wnt bcat act	esBAF inh	PfHsp90 set2
Cc1cccc(NC(=O)c2sc3ncn(CC(=O)N4CCN(c5ccccn5)CC4)c(=O)c3c2C)c1	-3.3	12.6	-1.3	-0.5	4.4	16.9
Cc1nc2c3cc(F)ccc3n(Cc3ccccc3)c2s1	5.1	-19.2	12.1	-15.2	5.4	26.4
Cc1ccc(C(=O)N/N=C/c2ccc(OC(=O)c3ccccc3Cl)cc2)cn1	57.8*	25.2	4.1	0.5	14.0	-18.9
CC1CCN(c2ccc(NC(=O)c3ccc(Br)o3)cc2)CC1	-11.9	78.5	-9.1	?	55.7*	11.9
COc1ccc(-c2nnc(SCC(=O)c3cccs3)o2)cc1	0.6	?	-1.0	·	·	-11.3
O=C(Cn1ccc([N+](=O)[O-])n1)N1CCCCCC1	30.7	9.4	0.3	3.0	-13.3	1.5
Fc1ccccc1NC(=S)NCCc1ccc(Cl)cc1	-5.6	?	0.9	21.1	58.7*	-21.0
C[C@H]1CN([C@@H](C)CO)C(=O)CCCn2cc(nn2)CO[C@H]1CN(C)S(C)(=O)=O	·	·	·	·	-1.0	·
Cc1cccc(NC(=O)c2ccc(S(=O)(=O)NCc3ccco3)cc2)n1	-13.1	48.9	-1.8	-1.1	56.2*	-1.1
CCOC(=O)C1=C(COC(=O)CNC(=O)c2ccc(C(C)(C)C)cc2)NC(=O)NC1C (stereo not drawn)	3.8	9.3	2.8	4.1	7.6	6.7
Nc1cccc(-c2nc3ccccc3[nH]2)c1	-3.4	60.7	-1.7	·	62.3*	11.2
O=C(C[C@H]1C=C[C@@H](NS(=O)(=O)c2ccc(F)cc2)[C@@H](CO)O1)N1CCN(c2ccccc2)CC1	·	·	·	·	-4.8	·
O=C(c1cc(-c2ccc(O)cc2)on1)N1CCCCCC1	2.6	84.4*	-7.3	39.6*	11.4	-2.7
O=C(Oc1ccc(-c2cnc3ccccc3n2)cc1)c1ccc(Br)o1	-1.5	58.5	-6.9	33.8*	12.1	-10.2
Cc1ccc(S(=O)(=O)N(C)C[C@@H]2Oc3c(NC(=O)c4ccc(-c5nccs5)cc4)cccc3C(=O)N([C@@H](C)CO)C[C@H]2C)cc1	·	·	·	·	0.0	·
O=C(Nc1ccc2c(c1)[C@H]1C[C@@H](CC(=O)N3CCCCC3)O[C@@H](CO)[C@H]1O2)C1CCOCC1	·	·	·	·	-4.6	·
FC(F)(F)c1cc(-c2ccccc2)nc(N2CCCCCC2)n1	15.7	·	-0.4	-0.4	2.6	-18.7
O=c1oc(CCCO)cc2ccc(C#CC3(O)CCCCC3)cc12	-4.9	48.4	3.1	19.7	-32.7	-5.5
CCOC(=O)c1cnc(N2CCN(C(=O)OCC)CC2)[nH]c1=O	24.0	-3.2	2.8	-0.1	-0.5	12.7
COc1ccc(NS(=O)(=O)c2cccc(-c3n[nH]c(=S)n3Cc3ccccc3)c2)cc1	8.8	8.9	0.0	-0.8	·	4.9
C/C(=N\NC(=O)C1COc2ccccc2O1)c1cccs1 (stereo not drawn)	13.5	14.3	1.5	3.3	7.7	-43.0
COc1ccc2oc(-c3ccco3)cc(=O)c2c1	4.3	77.8	-4.7	38.2*	19.7	3.3
CCNC(=O)C1(C)CCCN1C(=O)c1ccc(F)c(Cl)c1 (stereo not drawn)	21.8	·	-0.7	-6.0	-0.9	·
CCC(=O)Nc1ccc(NC(=O)c2ccco2)c(OC)c1	-0.5	56.6	1.7	41.3*	23.2	17.4
O=C(Nc1ccccc1N1CCOCC1)c1ccc2ccccc2c1	-8.5	-12.6	-2.1	5.5	55.1*	-20.8
SMILES	Vif inh	MITF TRPM1 HTS	Glyco luc inh	Wnt bcat act	esBAF inh	PfHsp90 set2
CCc1c(C)nc2ccc(Br)cc2c1Cl	5.4	·	-0.3	·	53.3*	-8.6
CC(=O)Nc1ccc2cc3ccc(NC(C)=O)cc3nc2c1	8.4	18.2	36.3*	11.5	21.7	-39.3
O=C(Nc1cccc(-c2ccc(N3CCCCC3)nn2)c1)c1ccco1	-13.6	38.0	-12.0	0.2	6.8	32.0
CNc1ccc(-c2cccc(CO)c2)cn1	0.5	·	1.6	11.5	41.4*	·
Cc1nc(Nc2ccccc2)sc1-c1ccccc1	3.2	58.0	-9.6	43.8*	·	3.1
O=C1/C(=C/c2ccc(F)cc2)SC(=S)N1N1CCOCC1	-7.2	·	2.3	3.5	·	-2.1
Cc1cc(=O)oc2cc(OCc3c(F)cccc3Cl)ccc12	·	·	·	42.1*	·	·
COc1cccc(N2CCN(C(=O)c3ccc(CS(=O)c4ccc(C)cc4)o3)CC2)c1 (stereo not drawn)	56.3*	-8.3	23.6	-3.6	-3.0	-0.7
Cc1nc(SCCc2ccccc2)[nH]c(=O)c1C	0.0	-11.2	-1.5	·	49.9*	8.9
Cn1cccc1C(=O)C(=O)Nc1ccc(F)c(F)c1	-5.0	102.8*	-3.0	-1.1	45.6*	2.1
Cc1nnc(SCc2nc3ccccc3s2)n1-c1ccccc1	-6.0	10.1	-6.3	?	72.0*	-10.0
CCCCN(CC)Cc1ccc(CNC(=O)Nc2ccc(Cl)cc2)o1	-0.4	11.8	-2.8	-0.8	·	4.3
Cc1cccc(Cl)c1NC(=O)N1CCCN(c2nc3ccc(Cl)cc3s2)CC1	-3.4	-25.0	-3.6	0.3	15.5	-27.5
COc1ccccc1NC(=O)N1C[C@@H](O)COC[C@@H]2O[C@@H](CC(=O)N3CCC(Cc4ccccc4)CC3)CC[C@H]21	·	·	·	·	5.4	·
O=C(COc1cccnc1[N+](=O)[O-])Nc1ncc(Cl)cc1Cl	·	1.8	1.0	-3.7	15.3	-33.3
COc1ccc(OC)c(Nc2nc3nonc3nc2N2CCCCC2)c1	-8.9	-2.5	1.8	·	-3.8	-9.7
COC(=O)CCN(C(=O)c1ccc(Cl)c([N+](=O)[O-])c1)c1ccccn1	5.4	-19.6	0.7	33.0*	·	15.5
CC(=O)c1c(C)[nH]c(C(=O)OCc2cccc(Cl)c2)c1C	1.4	31.3	4.7	-0.1	46.2*	-13.5
CCOC(=O)c1sc(Nc2ccc(F)cc2)nc1C	·	24.6	0.2	-4.8	·	3.1
Cc1ccc2c(c1)C(=O)N1[C@H]3c4cc(Cl)ccc4OC[C@@H]3[C@H](c3ccccc3)[C@]1(C)C(=O)N2	-6.7	-3.1	?	0.4	-2.4	-79.0
CN(C)S(=O)(=O)c1ccc(S(=O)(=O)NCCN2CCOCC2)cc1	28.5	3.9	-0.4	0.1	-1.9	-2.8
O=C1/C(=C\c2ccc(O)cc2)SC(=S)N1/N=C/c1ccc(O)cc1	-2.2	12.4	-0.3	50.8*	·	11.2
